Some test systems named below: SK-MEL-2 melanoma; EKVX NSCLC; SN12C renal; UO-31 renal; TK-10 renal; ACHN renal; CAKI-1 renal; A498 renal; CCRF-CEM leukemia; MOLT-4 leukemia; SR leukemia; RPMI-8226 leukemia; OVCAR-8 ovarian; OVCAR-5 ovarian; SK-OV-3 ovarian; IGROV1 ovarian; HS 578T breast; NCI/ADR-RES ovarian; OVCAR-4 ovarian; OVCAR-3 ovarian.
Common to all, as to test: NCI-60 one-dose screen, 48 h (100 = growth as untreated, 0 = no growth, -100 = all killed)
Conditions in all cases: 10 µM unless noted

In PubChem BioAssay (NCI) one finds growth data, which are given here for 13 compounds.

The panel holds about 83,000 compounds, 20% with a hit somewhere; the sample as a whole holds those more often.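 Results are percent growth after 48 hours of single-concentration exposure. 100 means growth as in untreated cells, lower positive values show inhibition; negative values down to -100 show cell death.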 A number with no mark means an inactive call. Activity calls are given as the source filed them. How the source made its calls: active means growth percent below 10; inactive means the rest.

Regarding `COc1cc(C2CC(c3ccccc3)=NN2C=O)ccc1Oc1ccnc2cc(Cl)ccc12` (configuration not stated), the growth in the assay on SK-MEL-2 melanoma was 82.4%; with EKVX NSCLC it was 33.5%; in the assay on SN12C renal, 65.4%; in the assay on UO-31 renal it was 47.2%; in the assay with TK-10 renal it was 91.1%; with ACHN renal, 68.9%. Besides, the growth in the assay with CAKI-1 renal was 49.6%; in the assay with A498 renal, 76.4%; with CCRF-CEM leukemia, 45.7%; in the assay with MOLT-4 leukemia, 12.8%; in the assay with SR leukemia, 50.4%; in the assay on RPMI-8226 leukemia, 32.1%. For the same compound, the growth is 38.7% in the assay on OVCAR-8 ovarian; 84.2% with OVCAR-5 ovarian; 86.6% in the assay with SK-OV-3 ovarian; 80.1% in the assay with IGROV1 ovarian; 76.2% in the assay on HS 578T breast; 22.9% with NCI/ADR-RES ovarian.
Consider `C[C@H](NC(=O)c1snnc1C1CC1)c1c(F)cccc1Cl`, for which the growth is 108% in the assay with SK-MEL-2 melanoma; 115% with EKVX NSCLC; 104% in the assay with SN12C renal; 94% with UO-31 renal; 129% in the assay on TK-10 renal; 92.1% with ACHN renal. Also, the growth is 115% in the assay with CAKI-1 renal; 96.4% in the assay on A498 renal; 110% with CCRF-CEM leukemia; 101% in the assay with MOLT-4 leukemia; 149% in the assay with SR leukemia; 130% with RPMI-8226 leukemia. For the same compound, the growth in the assay on OVCAR-8 ovarian is 104%; in the assay on OVCAR-5 ovarian, 115%; with OVCAR-4 ovarian, 110%; in the assay on IGROV1 ovarian, 113%; with OVCAR-3 ovarian, 114%; in the assay with HS 578T breast, 100%. Besides, the growth in the assay with NCI/ADR-RES ovarian is 97.8%.
For the compound `CS(=O)(=O)c1ccc(C(=O)N/N=C/c2ccccc2Cl)cc1`, the growth in the assay with SK-MEL-2 melanoma is 104%; with EKVX NSCLC it was 97%; in the assay with SN12C renal, 98.3%; in the assay on UO-31 renal, 84.3%; in the assay on TK-10 renal, 110%; in the assay with ACHN renal, 108%. In addition, the growth was 97.8% in the assay on CAKI-1 renal; 91.3% in the assay on A498 renal; 108% with CCRF-CEM leukemia; 67.7% in the assay on MOLT-4 leukemia; 92.5% in the assay on SR leukemia; 115% in the assay with RPMI-8226 leukemia. Moreover, the growth in the assay on OVCAR-8 ovarian was 97.1%; in the assay on OVCAR-5 ovarian, 109%; in the assay on OVCAR-4 ovarian, 95.9%; in the assay on SK-OV-3 ovarian, 88.3%; in the assay with OVCAR-3 ovarian, 103%; in the assay on HS 578T breast, 98.1%. Further, in the assay with NCI/ADR-RES ovarian, the growth was 106%.
Regarding `CCCCCCCOc1cccc(/C=C2\N=C3SCCCN3C2=O)c1`, the growth in the assay on SK-MEL-2 melanoma is 95.5%; with EKVX NSCLC, 92.7%; with SN12C renal it was 94.1%; with UO-31 renal, 78.7%; in the assay on TK-10 renal, 96.2%; in the assay on ACHN renal, 96.4%. In addition, the growth in the assay with CAKI-1 renal was 94.4%; with A498 renal it was 94.6%; with CCRF-CEM leukemia it was 111%; in the assay with MOLT-4 leukemia, 100%; in the assay with SR leukemia it was 105%; in the assay on RPMI-8226 leukemia, 91.7%. For the same compound, the growth in the assay on OVCAR-8 ovarian was 102%; with OVCAR-4 ovarian it was 85.6%; with SK-OV-3 ovarian, 107%; with IGROV1 ovarian, 98.7%; with OVCAR-3 ovarian, 90.6%; with HS 578T breast, 109%. Also, in the assay with NCI/ADR-RES ovarian, the growth is 97%.
For the compound `ClC1(Cl)C2CCCCCCC21` (configuration not stated), the growth with SK-MEL-2 melanoma is 93%; with EKVX NSCLC it was 107%; with SN12C renal, 108%; in the assay on UO-31 renal, 93.4%; in the assay on TK-10 renal, 92.1%; in the assay with ACHN renal it was 110%. The growth with CAKI-1 renal was 98.3%; in the assay on A498 renal it was 79.3%; with CCRF-CEM leukemia it was 109%; with MOLT-4 leukemia it was 109%; in the assay on SR leukemia it was 108%; in the assay on RPMI-8226 leukemia it was 106%. Also, the growth is 123% in the assay with OVCAR-8 ovarian; 109% with OVCAR-4 ovarian; 118% with SK-OV-3 ovarian; 107% in the assay on IGROV1 ovarian; 120% in the assay with OVCAR-3 ovarian; 91.8% in the assay with HS 578T breast.
Take `O=C(Nc1ccncc1)C(=O)c1cn(S(=O)(=O)c2cccc(Cl)c2F)c2ccccc12`: the growth with SK-MEL-2 melanoma was 60.6%; with EKVX NSCLC, 59.2%; in the assay with SN12C renal, 82.9%; with UO-31 renal, 56.9%; in the assay on TK-10 renal, 112%; in the assay with ACHN renal, 101%. For the same compound, the growth with CAKI-1 renal is 68.3%; with A498 renal it was 72%; in the assay on CCRF-CEM leukemia, 66.4%; with MOLT-4 leukemia it was 60.2%; with SR leukemia it was 20%; with RPMI-8226 leukemia, 50.2%. Also, the growth was 82.1% in the assay on OVCAR-8 ovarian; 65.4% with OVCAR-4 ovarian; 97.3% in the assay on SK-OV-3 ovarian; 70.9% in the assay on IGROV1 ovarian; 74.7% with OVCAR-3 ovarian; 84.7% with HS 578T breast.
For the compound `COc1ccc2nc(C)cc(Sc3nc4ccccc4s3)c2c1`, the growth with SK-MEL-2 melanoma was -99.6% (active); with EKVX NSCLC it was 42.1%; with SN12C renal it was 40.5%; with UO-31 renal, 16.7%; in the assay on TK-10 renal it was 61.4%; with ACHN renal it was 33.7%. Further, the growth in the assay with CAKI-1 renal was -41.8% (active); in the assay with A498 renal, 40.7%; with CCRF-CEM leukemia, 7.21% (active); in the assay on MOLT-4 leukemia, -21.2% (active); in the assay on SR leukemia, -48% (active); with RPMI-8226 leukemia, -39.5% (active). For the same compound, the growth was 36.5% with OVCAR-8 ovarian; 25.8% with OVCAR-4 ovarian; 80.5% with SK-OV-3 ovarian; 22.2% in the assay on IGROV1 ovarian; 22.2% in the assay with OVCAR-3 ovarian; 62.1% in the assay with HS 578T breast. The growth in the assay with NCI/ADR-RES ovarian was 29.1%.
Consider `COc1cc([N+](=O)[O-])cc(OC)c1OC`, for which the growth is 114% in the assay on SK-MEL-2 melanoma; 104% in the assay with EKVX NSCLC; 101% with SN12C renal; 86.5% with UO-31 renal; 106% in the assay with TK-10 renal; 119% in the assay with ACHN renal. Besides, the growth with CAKI-1 renal is 89.5%; in the assay on A498 renal, 79.9%; in the assay with CCRF-CEM leukemia, 105%; in the assay with MOLT-4 leukemia, 103%; in the assay on SR leukemia it was 102%; in the assay on RPMI-8226 leukemia it was 96%. The growth with OVCAR-8 ovarian is 109%; with SK-OV-3 ovarian, 118%; in the assay on IGROV1 ovarian, 100%; with OVCAR-3 ovarian, 108%; in the assay with HS 578T breast it was 107%; in the assay on NCI/ADR-RES ovarian, 114%.
`CCCCc1nc(Cl)c(C2CC(c3ccc(S(N)(=O)=O)cc3)=NN2c2cc(Cl)cc(Cl)c2)[nH]1` (configuration not stated): the growth is 47.2% with SK-MEL-2 melanoma; 51.3% with EKVX NSCLC; 48.6% in the assay with SN12C renal; 58.3% in the assay with UO-31 renal; 84.6% in the assay with TK-10 renal; 59.7% in the assay with ACHN renal. The growth in the assay with CAKI-1 renal is 40.5%; in the assay with A498 renal, 81.7%; in the assay on CCRF-CEM leukemia it was 26.2%; with MOLT-4 leukemia it was 12.3%; in the assay on SR leukemia, 0.947% (active); in the assay on OVCAR-8 ovarian it was 47.1%. Besides, the growth in the assay on OVCAR-5 ovarian was 65.7%; in the assay on OVCAR-4 ovarian, 51.4%; with SK-OV-3 ovarian, 69.6%; with IGROV1 ovarian, 65.6%; in the assay on OVCAR-3 ovarian, 45%; in the assay with HS 578T breast it was 36.9%. In the assay on NCI/ADR-RES ovarian, the growth was 90%.
Regarding `COc1cc(-c2nn(C(=O)NCCN3CCN(C)CC3)cc2-c2ccncc2)ccc1Cl`, the growth in the assay with SK-MEL-2 melanoma is 89.5%; in the assay on EKVX NSCLC it was 46.9%; with SN12C renal, 82.4%; with UO-31 renal, 54%; in the assay on TK-10 renal, 20.5%; in the assay with ACHN renal, 69.5%. Further, the growth was 79.7% in the assay with CAKI-1 renal; 65.8% in the assay with A498 renal; 88.8% in the assay with CCRF-CEM leukemia; 77.4% with MOLT-4 leukemia; 77.5% in the assay with SR leukemia; 24.5% in the assay with OVCAR-8 ovarian. Also, the growth was 84.6% in the assay on OVCAR-5 ovarian; 78% in the assay with OVCAR-4 ovarian; 55.1% with SK-OV-3 ovarian; 75% with IGROV1 ovarian; 97.2% with OVCAR-3 ovarian; 76.9% with HS 578T breast. For the same compound, the growth with NCI/ADR-RES ovarian is 82.4%.
Regarding `CN1C(=O)C(C(=O)/C=C/c2ccccc2C(=O)O)C(=O)N(C)C1=O`, the growth in the assay with SK-MEL-2 melanoma is 106%; in the assay on EKVX NSCLC, 105%; in the assay on SN12C renal, 101%; in the assay on UO-31 renal, 87%; with TK-10 renal, 102%; in the assay with ACHN renal, 108%. In addition, the growth is 90% with CAKI-1 renal; 104% in the assay with A498 renal; 91.9% in the assay on CCRF-CEM leukemia; 97.1% with MOLT-4 leukemia; 98.1% with SR leukemia; 102% in the assay with OVCAR-8 ovarian. In addition, the growth with OVCAR-5 ovarian was 104%; in the assay with OVCAR-4 ovarian it was 109%; in the assay on SK-OV-3 ovarian, 88.8%; in the assay on IGROV1 ovarian it was 119%; in the assay on OVCAR-3 ovarian, 110%; in the assay with HS 578T breast, 98.5%. The growth in the assay with NCI/ADR-RES ovarian was 114%.
With `CCCCc1nc(Cl)c(C2CC(c3ccc(S(N)(=O)=O)cc3)=NN2c2ccc(C#N)cc2)[nH]1` (configuration not stated), the growth is 91% in the assay on SK-MEL-2 melanoma; 89.5% in the assay with EKVX NSCLC; 83% in the assay with SN12C renal; 70.5% in the assay with UO-31 renal; 100% with TK-10 renal; 101% in the assay with ACHN renal. For the same compound, the growth in the assay with CAKI-1 renal is 67.6%; in the assay on A498 renal it was 74.2%; with CCRF-CEM leukemia, 86.8%; in the assay on MOLT-4 leukemia it was 76.1%; in the assay with SR leukemia it was 80.5%; in the assay with OVCAR-8 ovarian, 83.2%. Also, the growth is 88.5% in the assay on OVCAR-5 ovarian; 98.2% in the assay with OVCAR-4 ovarian; 96.4% in the assay on SK-OV-3 ovarian; 93% in the assay on IGROV1 ovarian; 92.5% in the assay with OVCAR-3 ovarian; 79.4% in the assay with HS 578T breast. Besides, in the assay on NCI/ADR-RES ovarian, the growth was 107%.
On to `C=CCN1C(=O)/C(=c2\sc3n(c2=O)C2C(NN=3)N(CC)C(=O)N2CC)c2ccccc21` (configuration not stated), for which the growth is 46.5% with SK-MEL-2 melanoma; 37.3% in the assay on EKVX NSCLC; 35.8% in the assay on SN12C renal; 48.3% in the assay with UO-31 renal; 60.6% in the assay with TK-10 renal; 37.6% with ACHN renal. Besides, the growth with CAKI-1 renal is 43.2%; in the assay with A498 renal, 10.7%; in the assay with CCRF-CEM leukemia it was 12.8%; with MOLT-4 leukemia, 19.1%; in the assay on SR leukemia it was 23.8%; in the assay with OVCAR-8 ovarian, 19%. In addition, the growth is 44.9% in the assay with OVCAR-5 ovarian; 65.6% in the assay with OVCAR-4 ovarian; 34.2% in the assay with SK-OV-3 ovarian; 35.4% with IGROV1 ovarian; -11.4% (active) with OVCAR-3 ovarian; 59.4% in the assay on HS 578T breast.
